# According to PubChem BioAssay (NCATS):
# Values joined by “and” are separate entries in the source; they are usually repeats but may differ in a detail not shown here. Equal entries are not always repeated. Results filed as inconclusive are left out. Entries that show only a call come without a potency. Active and inactive are the calls of the source. Unless noted, the call rests on the fitted dose curve; in most records, active means well fitted curve in the direction sought with a large enough effect; inconclusive means small, poorly fitted or top-dose-only effect, or another doubt; inactive means no such curve, though single readings can be large; an effect the other way counts as inactive or inconclusive.
# Tests used:
# [1] = target: Cytochrome P450 2D6 (Homo sapiens) (UniProt P10635); assay: Cytochrome P450 family 2 subfamily D member 6 (CYP2D6) small molecule antagonists: luciferase biochemical (cell-free) qHTS assay (AID 1645840; active means well fitted curve in the direction sought with a large enough effect in the repeat runs; an effect the other way counts as inactive or inconclusive; further: nearly all actives have a fitted effect of over 55% in size; further: potency means the concentration at half of the fitted maximal effect)
# In short: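 P450-Glo CYP2D6 system: proluciferin substrate converted by enzyme to luciferin, read by luminescence proportional to activity. Enzyme-substrate mix with compound 10 min at room temperature, then NADPH regeneration 1 h before detection reagent.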
# [2] = target: Cytochrome P450 2C9 (Homo sapiens) (UniProt P11712); assay: Cytochrome P450 family 2 subfamily C member 9 (CYP2C9) small molecule antagonists: luciferase biochemical (cell-free) qHTS assay (AID 1645842; active means well fitted curve in the direction sought with a large enough effect in the repeat runs; an effect the other way counts as inactive or inconclusive; further: nearly all actives have a fitted effect of over 55% in size; further: potency means the concentration at half of the fitted maximal effect)
# In short: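 P450-Glo CYP2C9 system: proluciferin substrate with enzyme in mix containing 0.4% BSA, 10 min at room temperature, then NADPH regeneration solution added and incubated 1 h at 37C. Detection reagent stopped reaction; luminescence read after 20 min as RLU.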
# [3] = Primary qHTS for inhibitors of nuclear receptor binding SET domain protein 2 (NSD2) in an isogenic RCH-ACV NSD2 p.E1099K mutant (9B) (AID 1645876); further: nearly all actives have a fitted effect of over 70% in size; further: potency means the concentration at half of the fitted maximal effect
# [4] = Primary qHTS for inhibitors of nuclear receptor binding SET domain protein 2 (NSD2) in an RCH-ACV wild type WT cells (2C) (AID 1645877); further: nearly all actives have a fitted effect of over 70% in size; further: potency means the concentration at half of the fitted maximal effect
# [5] = Viability counterscreen for antagonist of constitutive androstane receptor (CAR) against the NCATS DSHEA and TCM libraries (AID 1794837);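 further: compound exposure lasted 24 h before viability reading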
# In short: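 HepG2-CYP2B6-hCAR cells, 2,500/well, were exposed 24 hr at 37C to substances together with 48 uM CITCO (final). Viability was read as CellTiter-Fluor fluorescence (Ex/Em 405/540 nm) after 1 hr.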
# [6] = target: Nuclear receptor subfamily 1 group I member 3 (Homo sapiens) (UniProt Q14994); assay: Primary qHTS for agonist of constitutive androstane receptor (CAR) against the NCATS DSHEA and TCM libraries (AID 1794839);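 further: HepG2 cells expressing human CAR with a CYP2B6 reporter plus PK11195 antagonist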
# In short: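 HepG2-CYP2B6-hCAR cells, 2,500/well, attached 5 h, then dosed with 0.75 µM PK11195 (final) for 24 h at 37 °C. Luciferase luminescence read (ONE-Glo); CellTiter-Fluor viability (Ex/Em 405/540 nm) in same wells; CITCO positive control.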
# [7] = target: Catechol O-methyltransferase (Homo sapiens) (UniProt P21964); assay: Confirmatory Screen for Target Class Profiling of Small Molecule Inhibitors of Methyltransferases (AID 1745852; calls by dose curve; further: potency means the concentration at half of the fitted maximal effect); conditions: MTase-Glo luminescence, SAH detection, recombinant enzyme; measured here: COMT max response; stronger effect = lower value
# [8] = target: Guanidinoacetate N-methyltransferase (Homo sapiens) (UniProt Q14353); assay: as above; conditions: activity change, negative = inhibition: at 57.3 µM (top of the series) unless noted
# [9] = target: Nicotinamide N-methyltransferase (Homo sapiens) (UniProt P40261); assay: as above; conditions: MTase-Glo luminescence, SAH detection, recombinant enzyme; measured here: NNMT max response; stronger effect = lower value
# [10] = target: Phenylethanolamine N-methyltransferase (Homo sapiens) (UniProt P11086); assay: as above; conditions: MTase-Glo luminescence, SAH detection, recombinant enzyme; measured here: PNMT max response; stronger effect = lower value
# Sequence of Phenylethanolamine N-methyltransferase (Homo sapiens) (P11086 whole entry, looked up): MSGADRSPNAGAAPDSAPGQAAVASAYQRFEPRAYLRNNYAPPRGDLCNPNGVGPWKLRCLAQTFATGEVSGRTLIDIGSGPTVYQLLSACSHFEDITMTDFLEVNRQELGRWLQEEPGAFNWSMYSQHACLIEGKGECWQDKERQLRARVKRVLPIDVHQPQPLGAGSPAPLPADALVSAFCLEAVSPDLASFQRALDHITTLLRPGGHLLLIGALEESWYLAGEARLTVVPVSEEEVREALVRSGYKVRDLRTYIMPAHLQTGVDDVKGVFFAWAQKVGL
# Sequence of Cytochrome P450 2D6 (Homo sapiens) (P10635 whole entry, looked up): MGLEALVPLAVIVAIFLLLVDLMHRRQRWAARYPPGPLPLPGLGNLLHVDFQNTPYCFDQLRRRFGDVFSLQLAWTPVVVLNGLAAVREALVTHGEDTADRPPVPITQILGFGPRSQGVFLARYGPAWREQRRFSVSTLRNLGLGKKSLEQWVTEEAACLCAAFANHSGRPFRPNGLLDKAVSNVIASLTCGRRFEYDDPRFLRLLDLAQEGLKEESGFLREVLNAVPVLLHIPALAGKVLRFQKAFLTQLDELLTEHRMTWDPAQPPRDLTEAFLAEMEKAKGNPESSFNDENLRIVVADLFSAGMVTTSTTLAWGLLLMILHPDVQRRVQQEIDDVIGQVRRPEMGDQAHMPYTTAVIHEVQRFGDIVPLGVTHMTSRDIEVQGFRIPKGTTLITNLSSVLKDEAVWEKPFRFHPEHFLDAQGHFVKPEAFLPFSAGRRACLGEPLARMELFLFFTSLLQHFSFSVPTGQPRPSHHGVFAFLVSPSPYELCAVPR
# Sequence of Cytochrome P450 2C9 (Homo sapiens) (P11712 whole entry, looked up): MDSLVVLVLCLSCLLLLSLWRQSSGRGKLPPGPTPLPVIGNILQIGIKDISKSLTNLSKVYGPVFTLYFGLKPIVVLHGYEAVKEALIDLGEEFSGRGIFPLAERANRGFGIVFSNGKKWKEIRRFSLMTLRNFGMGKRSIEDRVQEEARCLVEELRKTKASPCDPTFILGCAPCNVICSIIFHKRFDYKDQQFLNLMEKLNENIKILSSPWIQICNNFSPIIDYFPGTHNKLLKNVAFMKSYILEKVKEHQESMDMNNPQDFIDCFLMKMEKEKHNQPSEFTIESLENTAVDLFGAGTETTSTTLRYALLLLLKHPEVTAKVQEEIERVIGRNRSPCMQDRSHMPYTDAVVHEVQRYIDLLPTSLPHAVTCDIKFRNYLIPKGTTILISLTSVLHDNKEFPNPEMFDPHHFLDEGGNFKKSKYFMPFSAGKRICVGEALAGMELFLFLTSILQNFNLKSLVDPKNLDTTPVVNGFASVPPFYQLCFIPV
# Sequence of Nicotinamide N-methyltransferase (Homo sapiens) (P40261 whole entry, looked up): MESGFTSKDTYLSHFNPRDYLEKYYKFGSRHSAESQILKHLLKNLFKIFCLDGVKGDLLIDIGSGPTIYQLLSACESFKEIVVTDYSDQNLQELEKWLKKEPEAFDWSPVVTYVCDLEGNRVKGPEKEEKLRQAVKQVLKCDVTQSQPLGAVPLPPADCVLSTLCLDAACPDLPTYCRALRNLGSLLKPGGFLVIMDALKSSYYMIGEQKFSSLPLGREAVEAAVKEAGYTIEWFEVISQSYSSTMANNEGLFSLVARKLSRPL
# Sequence of Catechol O-methyltransferase (Homo sapiens) (P21964 whole entry, looked up): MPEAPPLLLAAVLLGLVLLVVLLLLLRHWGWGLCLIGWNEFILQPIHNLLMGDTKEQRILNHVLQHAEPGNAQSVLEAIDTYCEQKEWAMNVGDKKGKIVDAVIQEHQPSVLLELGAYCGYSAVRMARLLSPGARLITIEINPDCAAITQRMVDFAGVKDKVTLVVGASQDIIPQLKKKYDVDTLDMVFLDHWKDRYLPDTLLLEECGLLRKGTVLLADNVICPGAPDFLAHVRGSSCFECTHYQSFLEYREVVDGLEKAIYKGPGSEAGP
# Sequence of Nuclear receptor subfamily 1 group I member 3 (Homo sapiens) (Q14994 whole entry, looked up): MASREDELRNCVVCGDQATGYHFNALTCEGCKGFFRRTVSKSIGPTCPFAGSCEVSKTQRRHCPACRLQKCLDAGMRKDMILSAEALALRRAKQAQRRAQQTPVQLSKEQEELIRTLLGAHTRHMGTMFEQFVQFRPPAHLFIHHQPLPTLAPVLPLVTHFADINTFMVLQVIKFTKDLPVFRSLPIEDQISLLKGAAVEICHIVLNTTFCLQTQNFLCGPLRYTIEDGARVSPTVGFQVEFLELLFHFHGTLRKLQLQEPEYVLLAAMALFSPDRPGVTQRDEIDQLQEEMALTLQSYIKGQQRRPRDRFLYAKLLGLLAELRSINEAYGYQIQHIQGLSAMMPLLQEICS
smiles,measurement,setting,value
CCOC(=O)N1CCC(NCCNC(=O)c2ccccc2C)CC1,Potency,[1],10.7 µM (active)
same,Potency,[2],inactive
same,Potency,[3],inactive
same,Potency,[4],inactive
CCc1c(CC(N)=O)c2cc(OCCCP(=O)(O)O)ccc2n1Cc1ccccc1,Potency,[1],inactive
same,Potency,[2],inactive
same,Potency,[3],inactive
same,Potency,[4],inactive
CCOC(=O)[C@H](CCc1ccccc1)CC1(C(=O)N[C@H]2CCc3ccccc3N(CC(=O)O)C2=O)CCCC1,Potency,[1],inactive
same,Potency,[2],inactive
same,Potency,[3],inactive
same,Potency,[4],inactive
CC1(C)CC(=O)N(CCCCN2CCN(c3ncccn3)CC2)C(=O)C1,Potency,[1],inactive
same,Potency,[2],inactive
same,Potency,[3],inactive
same,Potency,[4],inactive
CC(=O)N1CCN(NC(=O)c2ccc(F)cc2)CC1,Potency,[1],inactive
same,Potency,[2],inactive
same,Potency,[3],inactive
same,Potency,[4],inactive
O=c1ccn([C@@H]2O[C@H](CO)[C@@H](O)[C@H]2O)c(=O)[nH]1,Potency,[1],inactive
same,Potency,[2],inactive
same,Potency,[3],inactive
same,Potency,[4],inactive
CCC(CC)n1ccc2c(C(=O)NCc3c(C)cc(C)[nH]c3=O)cc(C#N)cc21,Potency,[1],inactive
same,Potency,[2],4.77 µM (active)
same,Potency,[3],inactive
same,Potency,[4],inactive
CC(=O)c1cnc2ccc(-c3cc(Cl)c(O)c(Cl)c3)nc2c1NC1CCC(CN(C)C)CC1 (stereo not drawn),Potency,[1],inactive
same,Potency,[2],inactive
same,Potency,[3],30.3 nM (active) and 3.7 nM (active)
same,Potency,[4],38.2 nM (active) and 3.7 nM (active)
CN(C)c1cccc(-c2c3c(=O)n(-c4ccccc4Cl)[nH]c3cc(=O)n2C)c1,Potency,[1],inactive
same,Potency,[2],5.35 µM (active)
same,Potency,[3],inactive
same,Potency,[4],inactive
C[C@H]1CN(C[C@H](Cc2ccccc2)C(=O)NCC(=O)O)CC[C@@]1(C)c1cccc(O)c1,Potency,[1],inactive
same,Potency,[2],inactive
same,Potency,[3],inactive
same,Potency,[4],inactive
CCOC(=O)c1c(C)nn(-c2cccc([N+](=O)[O-])c2)c1C,Potency,[1],8.49 µM (active)
same,Potency,[2],1.07 µM (active)
same,Potency,[3],inactive
same,Potency,[4],inactive
CO[C@@H]1COCC[C@@H]1N[C@@H]1CC[C@@](C(=O)N2CCc3ncc(C(F)(F)F)cc3C2)(C(C)C)C1,Potency,[1],16.9 µM (active)
same,Potency,[2],inactive
same,Potency,[3],inactive
same,Potency,[4],inactive
COc1ccc(C)c2sc(NC(=O)c3ccncc3)nc12,Potency,[1],6.74 µM (active)
same,Potency,[2],0.849 µM (active)
same,Potency,[3],inactive
same,Potency,[4],inactive
CC1(C)CCC(C)(C)c2cc([C@@H](O)C(=O)Nc3ccc(C(=O)O)cc3F)ccc21,Potency,[1],inactive
same,Potency,[2],13.5 µM (active)
same,Potency,[3],inactive
same,Potency,[4],inactive
CNC(=O)Nc1ccc(OC)c(NC(=O)NC(=O)c2cc(F)c(F)cc2Cl)c1,Potency,[1],inactive
same,Potency,[2],inactive
same,Potency,[3],inactive
same,Potency,[4],inactive
CCn1c2ccccc2c2cc(CNC)ccc21,Potency,[1],9.52 µM (active)
same,Potency,[2],inactive
same,Potency,[3],23 µM (active)
same,Potency,[4],23 µM (active)
CCCCCCCC(=O)O,Potency,[1],inactive
same,Potency,[2],inactive
same,outcome,[5],inactive
same,outcome,[6],inactive
Cc1ccc(C(=O)Nc2ccc(Oc3cc4cnn(C)c4cc3-c3cn[nH]c3)c(F)c2)c(=O)n1-c1ccc(F)cc1,Potency,[1],inactive
same,Potency,[2],2.68 µM (active)
same,Potency,[3],2.9 µM (active) and 5.9 µM (active)
same,Potency,[4],2.9 µM (active) and 3.72 µM (active)
CCOC(=O)Nc1nc2ccccc2[nH]1,Potency,[1],3.79 µM (active)
same,Potency,[3],inactive
CC(C)N(C[C@H]1O[C@@H](n2cnc3c(N)ncnc32)[C@H](O)[C@@H]1O)C1CC(CCc2nc3ccc(C(C)(C)C)cc3[nH]2)C1 (stereo partly drawn),Potency,[1],16.9 µM (active)
same,Potency,[2],inactive
same,Potency,[3],inactive
same,Potency,[4],inactive
same,activity,[7],-14.6% and -12.5%
same,Potency,[8],30.4 µM (active)
same,"activity change, negative = inhibition",[8],-3.18%
same,activity,[9],-85.8% and -82.8%
same,activity,[10],-90.9% and -89.3%
C[C@H](CCC(=O)O)[C@H]1CC[C@H]2[C@@H]3[C@H](O)C[C@@H]4C[C@H](O)CC[C@]4(C)[C@H]3CC[C@]12C,Potency,[1],inactive
same,Potency,[3],inactive
same,Potency,[4],inactive
COc1cc(NC(=O)c2ccccn2)ccc1Cl,Potency,[1],23.9 µM (active)
same,Potency,[2],23.9 µM (active)
same,Potency,[3],inactive
same,Potency,[4],inactive
O=C(COc1ccc(Cl)cc1)NC1CCC(NC(=O)COc2ccc(Cl)cc2)CC1 (stereo not drawn),Potency,[1],inactive
same,Potency,[2],inactive
same,Potency,[3],inactive
same,Potency,[4],inactive
Clc1ccc(CN[C@H]2CCN(c3ncc(Br)cn3)C2)c(Cl)c1,Potency,[1],0.674 µM (active)
same,Potency,[2],8.49 µM (active)
same,Potency,[4],inactive
CCC(=O)NS(=O)(=O)c1ccc(-c2c(-c3ccccc3)noc2C)cc1,Potency,[1],inactive
same,Potency,[2],6.74 µM (active)
same,Potency,[3],inactive
same,Potency,[4],inactive
O=C(Nc1cccnn1)N1CCC(=Cc2cccc(Oc3ccc(C(F)(F)F)cn3)c2)CC1,Potency,[1],10.7 µM (active)
same,Potency,[2],inactive
same,Potency,[3],11.5 µM (active)
same,Potency,[4],10.3 µM (active)
CCS(=O)(=O)N1CCC([C@@H](C)n2c(C)c(C(=O)NCc3c(OC)cc(C)[nH]c3=O)c3ccccc32)CC1,Potency,[1],inactive
same,Potency,[3],inactive
same,Potency,[4],inactive
O=C(O)c1ccc(CCCc2ccc(OCCc3ccc(F)cc3)cc2)o1,Potency,[2],inactive
O=C(c1ccccn1)c1cnn2c(-c3ccncc3)ccnc12,Potency,[1],13.5 µM (active)
same,Potency,[2],12 µM (active)
same,Potency,[3],inactive
same,Potency,[4],inactive
